Screening results deposited in PubChem by National Center for Advancing Translational Sciences (NCATS).
TDP-43 yeast inh: rescues yeast growth from TDP-43 toxicity; TDP-43 expressing yeast growth rescue, BacTiter-Glo, 24 h; Potency, µM (series often up to 46.1 µM), inactives show at the top dose growth rescue (activation), usual class: activators; 410,000 tested, 1.8% active; AID 652104; also: potency is read from the fitted curve at half-maximal effect; % of control where 0% means no effect; nearly all actives have a fitted effect of over 50% in size
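Readout is BacTiter-Glo luminescence of cell growth, so inhibitors register as activators. TDP-43-expressing yeast at OD600=0.02 in galactose medium, after raffinose pregrowth to mid-log, were incubated with compound for 24 hr at 30 deg C.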
FUS yeast rescue: rescues growth of FUS-expressing yeast. Potency, µM (titrated, usually from 76.6 µM), most hits filed as activators. 390,000 tested, 0.24% active. S. cerevisiae FUS-expressing, growth rescue, OD600, 24 h;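 also: potency is read from the fitted curve at half-maximal effect; plate controls were DMSO vehicle for no effect and reference control for full effect; nearly all actives have a fitted effect of over 55% in size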
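Yeast FUS proteinopathy model; galactose-induced FUS (2%), starting OD 0.005. Cpds in dilution series, 24hr, 30C, 99% humidity. Abs 600 nm growth. Pos ctrl CP55940 (top 92uM final); neg ctrl DMSO.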
mIDH1 inhibitor: inhibitors of human mutant IDH1 R132H; IDH1-R132H enzyme, NADPH consumption, diaphorase/resazurin fluorescence; O75874; 390,000 tested, 0.093% active; Potency, µM (highest dose often 76.6 µM), for inactives: at the top dose activity change, negative = inhibition, most hits filed as inhibitors; also: potency is read from the fitted curve at half-maximal effect; % is scaled to controls: 0 for no effect and ±100 for the full control effect; nearly all actives have a fitted effect of over 65% in size
Target sequence (O75874 whole entry R132H, stated change not applied): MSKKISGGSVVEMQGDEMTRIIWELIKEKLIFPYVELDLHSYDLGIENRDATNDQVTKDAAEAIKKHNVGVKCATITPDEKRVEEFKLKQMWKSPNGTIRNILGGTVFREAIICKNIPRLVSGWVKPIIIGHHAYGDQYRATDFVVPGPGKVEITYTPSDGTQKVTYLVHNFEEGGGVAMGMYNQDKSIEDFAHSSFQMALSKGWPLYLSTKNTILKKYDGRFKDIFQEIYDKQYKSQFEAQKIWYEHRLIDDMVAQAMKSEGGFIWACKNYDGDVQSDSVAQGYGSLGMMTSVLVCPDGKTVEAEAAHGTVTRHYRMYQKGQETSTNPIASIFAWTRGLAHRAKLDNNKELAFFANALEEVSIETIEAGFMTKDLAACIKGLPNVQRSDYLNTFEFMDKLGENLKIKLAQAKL
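IDH1-R132H (0.5 ug/mL) preincubated 30 min with compound, then NADPH (0.016 mM) and alpha-KG (2 mM) added; 80 min at RT, pH 7.5. Remaining NADPH coupled via diaphorase/resazurin to fluorescence (540/590 nm); concentration-response curves normalized to no-enzyme control.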
Abeta yeast res: compounds reversing amyloid beta toxicity in yeast | yeast expressing A-beta42, growth rescue, OD600, 48 h; response scale: 0% DMSO, 100% iron-clioquinol control | Potency, µM (doses to about 46.1 µM), actives largely listed as activators | 410,000 tested, 0.063% active | AID 1347071; also: potency is read from the fitted curve at half-maximal effect; nearly all actives have a fitted effect of over 55% in size
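Yeast A-beta toxicity model in growth medium with pinned compounds, 48 h at 30 C; growth read as absorbance at 600 nm. Normalized to FeCl3/clioquinol equimolar mix (positive) and DMSO (negative).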
LDHA inh: LDHA (human) enzyme inhibition; P00338; 480,000 tested, 0.15% active; activity change, % (values are at about 110 or 230 µM); AID 1347041; purified LDHA, NADH/diaphorase-resazurin fluorescence; stronger effect = lower value; in the data active = activity change below about -30%; inconclusive = mostly about -25% to -30%;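 also: plate controls were DMSO wells for no effect and wells without enzyme for full effect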
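Resorufin fluorescence (ex540/em590), read at 0 and 20 min after diaphorase/resazurin addition, reports the NADH left after a 5 min room-temperature reaction of 2 nM human LDH5 with 0.06 mM NADH and 0.2 mM pyruvate.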
aSyn rescue: rescues yeast growth from alpha-synuclein toxicity. Yeast expressing alpha-synuclein, growth rescue, BacTiter-Glo, 24 h. Potency, µM (top dose mostly 46.1 µM), for the others: at the top dose growth rescue (activation), actives largely listed as activators. AID 652106. 370,000 tested, 0.14% active; also: potency is read from the fitted curve at half-maximal effect; % of control where 0% means no effect; nearly all actives have a fitted effect of over 65% in size
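Galactose-induced alpha-syn yeast (OD600=0.02, raffinose-pregrown) + pinned cpd, 24 hr, 30 deg C; growth by BacTiter-Glo luminescence. Growth restoration scores as activation.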
* hit, by the source's call; i = inactive; ? = inconclusive; / = no result shown; ! = not confirmed by another sample; [ ] = another dose, or the depositor's remark. Sampled rows, rich in hits. Any-hit rate of the full collection: about 2%. Unless noted, calls follow the shape of the dose curve; as a rule, active = well fitted curve in the direction sought with a large enough effect; inconclusive = small, poorly fitted or top-dose-only effect, or another doubt; inactive = no such curve, though single readings can be large; an effect the other way counts as inactive or inconclusive.

SMILES | TDP-43 yeast inh | FUS yeast rescue | mIDH1 inhibitor | Abeta yeast res | LDHA inh | aSyn rescue
Cc1ccc(Cl)cc1N1CCN(C(=O)c2noc(C)c2[N+](=O)[O-])CC1 | 13µM* | i | -4% | i | -5 | 2%
Cc1[nH]nc2c1C(c1ccc(F)cc1)C(C#N)=C(N)O2 (configuration not stated) | -6% | i | 4% | i | -7 | 5%
COc1cc(/C=C/C(=O)c2ccc(F)cc2)cc(OC)c1OC | 14µM* | i | 1% | i | 3 | 7%
Cc1cccc(OCCCN)c1 | / | / | / | / | 2 | /
COc1cc(C(O)c2nc(-c3ccccc3OC)cs2)ccc1F (configuration not stated) | 18µM* | i | / | i | -2 | ?
CC(C)c1ccc(-n2nnnc2SCC(=O)N(Cc2ccco2)C2=CCCCC2)cc1 | / | / | / | / | 9 | /
Cc1ccccc1S(=O)Cc1ccc(C(=O)N2CCN(c3cccc(C)c3C)CC2)o1 (configuration not stated) | 35µM* | i | / | i | -2 | /
O=C(CN1N=C(c2ccc(Cl)cc2)CCC1=O)NCCc1ccc(Cl)cc1 | 22µM* | ? | 10% | ? | -1 | /
Cn1c(OCc2cccnc2)nc2c1c(=O)n(Cc1cccc(Cl)c1)c(=O)n2C | / | / | / | / | -1 | /
COc1ccccc1N1CCN(C(=O)c2cc(-c3ccc(F)cc3)on2)CC1 | 13µM*! | i | -6% | i | -10 | -1%
O=C(O)CNS(=O)(=O)c1cc(C(=O)O)ccc1Cl | / | / | / | / | 6 | /
CC(=O)c1c(C)n(-c2ccccc2C)c2ccc(O)cc12 | / | / | / | / | 7 | /
COC(=O)[C@]12C[C@H](CC(=O)NCCC(C)C)C(=O)N(Cc3ccc(Cl)cc3Cl)C1=C[C@H](C(C)C)O[C@@H]2C1CC1 | / | i | / | / | / | /
CC(C)Nc1nc(NC(C)C)nc(SCCOC(=O)Nc2ccc(Cl)cc2Cl)n1 | 16µM* | / | -4% | i | 2 | -6%
COc1ccc(C(C)(C)C)cc1NC(=O)COC(=O)c1ccc([N+](=O)[O-])o1 | -93% | i | -6% | i | -16 | -73%
Brc1cccc[n+]1CCC[n+]1ccccc1Br | / | / | / | / | -65* | 1%
Cc1nc(NC(=O)/C=C/c2ccccc2)n[nH]1 | 22µM* | i | -5% | i | -10 | ?
Cc1cccc(N2CCN(C(=O)c3ccc4[nH]c(C)c(C)c4c3)CC2)c1C | 10% | i | 5% | i | -13 | 11%
CCc1c(C)sc(NC(=O)/C=C/c2ccccc2)c1C#N | / | / | / | / | -17 | /
Cc1ccc2nc(N(Cc3cccnc3)C(=O)C3CCCCC3)sc2c1 | 5.6µM* | i | 1% | i | -5 | /
O=C(CSc1ccc(Cl)cc1)N/N=C/c1ccc([N+](=O)[O-])o1 | 13µM* | i | 33% | i | -2 | 1%
CCN(c1ccccc1)S(=O)(=O)c1cc(C(=O)OC(C)C(=O)Nc2ccc3c(c2)OCCO3)ccc1C (configuration not stated) | -10% | 18µM* | 4% | / | -5 | -2%
O=C(O)c1cc(O)ccc1O | -5% | i | 10% | i | 4 | -1%
S=C(Nc1ccccc1)Nc1cccc(Br)c1 | 15% | i | -4% | i | -1 | -8%
O=C(OCn1ncc(Br)c(Br)c1=O)c1ccc(F)cc1 | ? | i | -5% | i | -4 | -71%
O=C(CCc1ncc(-c2ccc(Cl)cc2)o1)Nc1cc(F)cc(F)c1 | / | / | / | / | 1 | /
O=C(Nc1ccc(Cl)c(Cl)c1)c1ccc(Cn2c(=O)[nH]c3ccsc3c2=O)cc1 | 13% | i | -14% | i | -32* | -1%
Cc1ccc(C(=O)N(Cc2ccco2)C2CC2)s1 | / | / | / | / | 6 | /
